Assay outcomes: PubChem, National Center for Advancing Translational Sciences (NCATS)
Pf growth 48h – P. falciparum growth inhibition at 48 hours (one generation); Potency, µM (top dose mostly 28.7 µM), most hits filed as inhibitors; P. falciparum luciferase growth in erythrocytes, 48 h; 5.9% of 310,000 active; active = well fitted inhibition curve with a large enough effect; inconclusive = small, poorly fitted or top-dose-only effect, or another doubt; inactive = no such curve, though single readings can be large or run the other way
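First compound was added to culture medium, then infected red cells at 0.1% parasitemia and 2% hematocrit (final). After incubation at 37 C under 5% CO2, luciferase detection reagent was dispensed and light output recorded.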
SARS PLpro yeast – blocks SARS-CoV papain-like protease in a yeast assay | S. cerevisiae expressing SARS-CoV PLpro, growth rescue | Potency, µM (highest dose often 32.9 µM), usual class: activators | 0.19% of 330,000 active; note: nearly all actives have a fitted effect of over 55% in size
NS1 function inh – blocks influenza NS1 protein function; Potency, µM (highest dose often 46.1 µM); 0.4% of 270,000 active; note: actives are rising curves; nearly all actives have a fitted effect of over 50% in size
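S. cerevisiae expressing influenza A NS1, grown in glucose, washed, then diluted 1:100 into pH 6.0 -URA galactose medium with 23 nl compound. Growth recovery read as OD600; NS1-free strain serves as control.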
CHX counter – counter-screen hit for Shiga toxin inhibitors, cycloheximide | cell reporter, cycloheximide protein synthesis inhibition counterscreen | max response, % | 12% of 300,000 active | AID 2314; in the data active = max response mostly above about 13%, no sharp cut-off; inactive = mostly below about 14%; note: read at 38.3 µM for the half of the compounds with a filed dose
Pf growth 96h – P. falciparum growth inhibition at 96 hours; Potency, µM (series often up to 28.7 µM), most hits filed as inhibitors; P. falciparum luciferase reporter growth, 96 h; 6.9% of 320,000 active; active = well fitted inhibition curve with a large enough effect; inconclusive = small, poorly fitted or top-dose-only effect, or another doubt; inactive = no such curve, though single readings can be large or run the other way
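P. falciparum expressing integrated firefly luciferase grown in erythrocytes (2% hematocrit, 0.05% parasitemia final) with compounds for 96 hours at 37 C, 5% CO2. Growth inhibition read as loss of luminescence after adding luciferase detection reagent.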
Shiga inhibitor – blocks Shiga toxin action in Vero cells | inhibition, % at 38.7 µM | 9.2% of 290,000 active | AID 2315 | Vero cells, Shiga toxin protein synthesis inhibition reporter; in the data active = inhibition mostly above about 28%, no sharp cut-off; inactive = mostly below about 43%
A number is an active result; – = inactive; ? = inconclusive; · = no result shown; + = active, no number. The list is not random: actives were taken first. Their share in the collection is about 21%. Unless noted, calls come from the whole dose curve.

SMILES	Pf growth 48h	SARS PLpro yeast	NS1 function inh	CHX counter	Pf growth 96h	Shiga inhibitor
COc1cccc(C(c2sc3nc(C)nn3c2O)N2CCc3ccccc3C2)c1 (stereo not drawn)	?	–	–	–	?	–
COC(=O)CSc1nnc(CNC(=O)c2ccco2)n1-c1ccc(F)cc1	–	–	–	–	–	–
Cn1cc(CNCCN2CCCCC2=O)c(-c2cccc(Cl)c2)n1	–	–	–	–	–	–
O=C(NCc1cccs1)c1nn2cccnc2c1Cl	?	–	–	21.5	·	–
COc1cc2c(cc1NCc1ccc3c(c1)OCO3)oc1ccccc12	–	–	–	37	–	68
COc1cccc(-c2cc(C(=O)Nc3cccc(O)c3)no2)c1	–	–	–	–	–	–
CC1CC(C)CN(C(=O)C(C)N(C)CC(=O)Nc2ccc(Cl)cc2)C1 (stereo not drawn)	–	–	·	–	–	–
COc1ccc(CCNC(=O)CCNC(=O)c2ccc(Cl)cc2)cc1OC	–	–	–	–	?	–
Cn1c(SCC(=O)N2CCCCCC2)nc2c(c1=O)SCC2	–	–	–	–	4.65µM	–
COc1cccc(/C=N/Nc2ccc([N+](=O)[O-])cn2)c1O	?	–	–	39.8	?	90.8
COC(=O)CCCCCN1C(=O)NC(c2ccccc2)C(C(=O)OCc2ccccc2)=C1C (stereo not drawn)	–	–	–	–	?	–
Cc1cc(CN2CCC(n3nccc3NC(=O)c3ccccc3Cl)CC2)cc(C)c1O	10µM	–	–	–	–	–
Cc1ncc(CN2CCC(n3nccc3NC(=O)c3ccccc3)CC2)s1	–	–	–	–	–	–
Cc1ccc(N/C(CSC(N)=O)=N\S(=O)(=O)c2ccc(C)cc2)cc1	·	–	–	–	·	–
CCOc1cc(CNCCCN2CCOCC2)cc(Cl)c1OCC(=O)NC(C)(C)C	?	–	–	–	–	–
O=C(NC1CCCCC1)C(c1ccc2ncccc2c1)N(Cc1ccc(F)cc1)C(=O)c1cccs1 (stereo not drawn)	8.28µM	–	–	–	10.4µM	–
NS(=O)(=O)c1cccc(NC(=O)COC(=O)/C=C/c2nc3ccccc3s2)c1	·	–	·	·	·	·
O=[N+]([O-])c1ccc(OC/C=C2\Oc3ccc([N+](=O)[O-])cc3C2N2CCOCC2)cc1 (stereo not drawn)	?	–	–	–	–	–
Cc1ccc(NC(=O)C(C)Sc2nnc(C)n2C)cc1 (stereo not drawn)	–	–	–	–	–	·
O=C(Nc1ccc(C(F)(F)F)cc1)c1cc(S(=O)(=O)NCC2COc3ccccc3O2)ccc1F (stereo not drawn)	–	–	–	–	?	–
COc1ccc(C2c3c(oc4c(C)cc(C)cc4c3=O)C(=O)N2Cc2cccnc2)cc1OC (stereo not drawn)	–	–	–	–	9.3µM	–
CCOC(=O)c1oc2cc(O)c(CC)cc2c(=O)c1-c1ccc2c(c1)OCCO2	–	–	–	–	–	–
COC(=O)C1CCCCN1C(=O)CCc1nnc(CCc2c[nH]c3ccccc23)o1 (stereo not drawn)	?	–	–	–	?	–
Nc1c(C(=O)OCC2CCCO2)c2nc3ccccc3nc2n1-c1ccc2c(c1)OCCO2 (stereo not drawn)	?	–	–	35	·	60
O=C(Nc1cccc([N+](=O)[O-])c1)c1ccc2c(c1)C(=O)N(c1ccccn1)C2=O	–	–	–	–	–	–
SMILES	Pf growth 48h	SARS PLpro yeast	NS1 function inh	CHX counter	Pf growth 96h	Shiga inhibitor
F/C(COc1ccc2c(c1)[nH]c1ccccc12)=C1/CN2CCC1CC2	?	·	·	36	11µM	57
S=P(N1CC1)(N1CC1)N1CC1	–	·	·	·	–	·
CCN1CCN(c2cc(C)c3cc(NC(=O)c4ccc(C)c(C)c4)ccc3n2)CC1	2.1µM	–	–	–	?	–
O=C(CCn1cccc1)NCc1ccc(Cl)cc1	–	–	–	–	–	–
Cc1c(Cl)cccc1NC(=S)NCCc1ccc(F)cc1	?	–	–	–	13µM	–
Cc1cccc2c1-c1sc(C(=O)Nc3cccc([N+](=O)[O-])c3C)cc1CO2	–	–	?	–	0.74µM	–
Cc1ccc2nc3c(c(Nc4ccc(O)cc4)c2c1)CCC3	2.33µM	–	–	–	–	–
CCCNC(=O)C1CC(c2cccc(F)c2)=NO1 (stereo not drawn)	–	–	–	–	–	–
CCOC(=O)C1=C(c2ccccc2)N=C2SCC(=O)N2C1c1ccc2c(c1)OCO2 (stereo not drawn)	–	–	–	–	·	–
CCOc1ccc(S(=O)(=O)N2CCC(C(=O)NCC3CCCO3)CC2)cc1C (stereo not drawn)	–	–	–	–	2.3µM	–
COc1ccc(C(=O)Nc2ccc(N3CCN(C)CC3)cc2)cc1OC	–	–	–	30.0	?	47.7
CN1CCC(N(C)C(=S)Nc2ccc(SC(F)F)cc2)CC1	–	–	–	24	–	+
Cc1c(Cl)cccc1NC(CC(=O)c1ccccc1)C(=O)O (stereo not drawn)	–	–	–	69.6	–	149.8
CC1CN=C(N(C(=O)Nc2ccccc2)C(C)c2ccccc2)S1 (stereo not drawn)	?	–	–	13	–	–
Cc1cc(C)cc(NC(=S)NCCN(C2CCCCC2)C2CCCC2)c1	?	–	·	–	?	–
Cc1[nH]c2ccc(C(=O)OC(C)C(=O)NC3CCCCC3C)cc2c1C (stereo not drawn)	4.7µM	–	·	·	?	·
Nc1ccc2nn(-c3ccc(F)cc3)nc2c1	–	–	?	58.2	?	95.3
Cc1c(OCC(=O)NCc2ccncc2)ccc2c3c(c(=O)oc12)CCC3	?	?	–	–	13µM	–
Cc1cc(C(=O)Nc2ccc3c(c2)OCO3)cs1	–	–	–	39	–	58
COC(=O)C1CCN(Cc2cn(-c3ccccc3)nc2-c2ccc3c(c2)OCO3)CC1	?	–	–	–	?	–
O=C1COc2ccc(C(=O)COC(=O)CNC(=O)C3CCCCC3)cc2N1	–	–	–	–	–	–
Cc1cc(C)cc(NC(=S)NCc2cccs2)c1	–	–	–	–	–	26
COc1ccccc1CNc1cc(-c2ccccc2)ccc1OC	?	–	–	–	9.3µM	–
COc1ccc(-c2cc(C(=O)Nc3cc(C)on3)no2)cc1	–	–	·	–	?	–
CCc1ccccc1NC(=O)C1CCCN(c2nn3c(=O)cc(C)nc3s2)C1 (stereo not drawn)	?	–	–	–	10µM	–
Cc1cc(=O)n2nc(N3CCC(C(=O)NCc4ccccc4F)CC3)sc2n1	–	11µM	–	–	?	–
Cc1cc(N/N=C/c2ccccc2)nc(N)n1	?	–	–	19.7	–	49.8
